This is a sample that favours compounds with a hit; in the whole collection about 2.3% have one here.
TRPM1 prom inh = inhibitors of MITF-driven TRPM1 promoter in melanoma cells; SK-MEL-5 TRPM1 promoter luciferase, 24 h; AID 488899; inhibition, % at 12.5 µM; hit rate 0.83% among 330,000;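 active = mean inhibition across replicates of 60% or more, whatever share of single replicates reaches that level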
Jurkat NFkB inh = lowers PMA/ionomycin-induced NF-kB signal in Jurkat cells. PMA/ionomycin-induced NF-kB luciferase reporter, luminescence. hit rate 0.53% among 330,000. inhibition, % at 4 µM. AID 435003; in the data active = inhibition above about 50%
697 NFkB inh = inhibitors of the PMA/ionomycin-induced NF-kB reporter in 697 B cells. 697 B-cell NF-kB luciferase reporter, 16 h. inhibition, % at 4 µM. hit rate 0.33% among 330,000. AID 435022; in the data active = inhibition above about 35%
Shn3 inh set2 = inhibitors of Schnurri-3 3'UTR reporter in osteoblasts; hit rate 0.52% among 360,000; inhibition, % at 12.5 µM; AID 588674; Clone20 osteoblast Shn3 3'UTR firefly luciferase, 24 h;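 active = mean inhibition of at least 75% with every replicate also reaching 75%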
Gli-Sufu antag = Gli-Sufu pathway antagonism. Sufu-KO-LIGHT fibroblasts, Gli luciferase reporter luminescence. hit rate 0.74% among 340,000. inhibition, % at 5 µM;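 active = inhibition above about 55%, limit read from the data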
LMP1 NFkB inh = reduces LMP1-driven NF-kappaB luciferase signal | LMP1-induced NF-kappaB luciferase reporter cells, luminescence | inhibition, % at 12.5 µM | hit rate 0.69% among 350,000 | AID 504558; in the data active = inhibition above about 41%
Jurkat NFkB conf = lowers PMA/ionomycin-induced NF-kB signal in Jurkat cells. shares compounds with Jurkat NFkB inh. Jurkat NF-kB luciferase, 16 h. inhibition, % at 4 µM. hit rate 27% among 2,700. AID 435020;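 active = inhibition reaching about 45% at 4 µM in either replicate, limit read from the data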
A number is an active result; . = inactive; / = not tested or not shown.

SMILES | TRPM1 prom inh | Jurkat NFkB inh | 697 NFkB inh | Shn3 inh set2 | Gli-Sufu antag | LMP1 NFkB inh | Jurkat NFkB conf
CCCCCn1c(N2CCN(c3cccc(Cl)c3)CC2)nc2c1c(=O)[nH]c(=O)n2C | . | . | . | . | . | . | /
Cn1ncc2c(O/N=C(\N)c3ccc(C(F)(F)F)cc3)ncnc21 | . | 78 | . | . | . | . | .
COc1ccccc1NC(=O)Cn1nnc(C(=O)NCc2cccs2)c1N | . | 53 | . | . | . | . | 63
Cc1oc(-c2ccc(Cl)cc2)cc1C(=O)N1CCC1(C)C(=O)O (configuration not stated) | / | / | / | . | / | / | /
CCCOc1ccc(/C=N/Nc2ccccn2)cc1OC | . | . | . | . | . | . | .
O=C(Nc1ccccn1)c1sc2cccc(F)c2c1Cl | . | . | . | . | . | . | .
COc1ccc(CN(C)C[C@@H]2OCCCC[C@H](C)Oc3ccc(NC(=O)Nc4ccc(F)cc4)cc3C(=O)N([C@H](C)CO)C[C@H]2C)cc1 | / | / | / | . | / | . | /
CCOC(=O)CSc1nc(Nc2ccc3c(c2)OCO3)c2ccccc2n1 | . | . | . | . | . | . | /
CCN1C(Nc2ccccc2)=NC[C@@H]1Cc1ccccc1 | . | . | . | . | . | . | /
CC(C)(C)c1ccc(-c2nc3cc(N)ccc3o2)cc1 | . | . | . | . | . | . | .
O=C(Nc1ccc(N2CCCCCC2)cc1)c1ccc[nH]1 | . | . | . | . | . | . | .
O=S(=O)(c1ccc(Cl)cc1)c1snnc1-c1ccccc1 | 82.6 | 52.8 | . | . | . | . | .
S=C(c1ccc(-c2ccc(Cl)cc2)o1)N1CCCCC1 | . | . | . | . | . | . | .
CCOP(=O)(OCC)c1nc(/C=C/c2ccccc2)oc1NCc1ccccc1 | . | . | . | . | . | . | /
Cc1oc2c(c1C(=O)NCc1cccnc1)C(=O)c1ccccc1C2=O | / | 88 | . | / | 80 | / | 84
Cc1cc(C)nc(/N=C(\N)Nc2ccc(OCCC(C)C)cc2)n1 | 65 | 61 | . | . | . | . | .
O=C(Nc1nc2ccccc2[nH]1)c1ccc(F)cc1 | . | . | . | . | . | . | .
Cc1ccc2nc(SCC(=O)c3ccccc3)nc(=O)n2c1 | . | . | . | . | . | . | .
Oc1ccccc1C1NN=C(c2ccccc2)S1 (configuration not stated) | . | . | . | . | . | . | .
CC(=O)Nc1ccc(SCC(=O)c2cc(C)n(Cc3cccs3)c2C)cc1 | . | . | . | . | . | . | /
S=c1[nH]nc([C@@H]2C[C@H]2c2ccccc2)n1-c1ccccc1 | . | . | . | . | . | . | /
CSc1nccc(N/N=C/c2ccccc2)n1 | . | . | . | . | . | . | .
CN1CCN(c2ccccc2NC(=O)c2ccc(-c3ccc(Br)cc3)o2)CC1 | . | 50.3 | . | . | . | . | .
COc1cccc(N2CCN(C(=O)c3ccc(CS(=O)c4ccc(Cl)cc4)o3)CC2)c1 (configuration not stated) | . | 51.3 | . | . | . | . | .
O=C(COc1ccc2ccccc2c1Br)N1CCCCC1 | . | . | . | . | . | . | /
SMILES | TRPM1 prom inh | Jurkat NFkB inh | 697 NFkB inh | Shn3 inh set2 | Gli-Sufu antag | LMP1 NFkB inh | Jurkat NFkB conf
COc1cccc(N2CCN(c3ncnc4c3cnn4-c3ccc(C)cc3C)CC2)c1 | 67.6 | 86.9 | . | 90.9 | . | . | 69.8
COC(=O)c1ccc(NC(=S)Nc2ccccn2)cc1 | . | . | . | . | . | . | .
COc1ccccc1C(=O)Nc1ccc(N2CCN(C(C)=O)CC2)cc1 | . | . | . | . | . | . | /
COc1ccc(N(Cc2cc3cc(OC)ccc3[nH]c2=O)S(=O)(=O)c2ccc(NC(C)=O)cc2)cc1 | . | 68.6 | . | . | . | . | .
O=C(CSCc1cccc(Br)c1)N=Nc1c(O)[nH]c2ccccc12 | . | . | . | . | . | . | /
O=C(c1ccc(F)cc1)C(CN1CCOCC1)c1ccccc1 (configuration not stated) | 90.3 | 52.5 | . | 94.4 | . | . | .
CCN(CC)c1ccc(/C=C/c2ccc3ccc(OC)cc3[n+]2CC)cc1 | 81 | 93 | . | 87 | 84 | . | 70
CC(C)NCC(O)COc1ccc(COCCOC(C)C)cc1 (configuration not stated) | . | . | . | . | . | . | /
O=C1CC(c2cccnc2)c2cc3c(cc2N1)OCCO3 (configuration not stated) | / | . | . | . | . | . | /
O=C(O)CSCc1c(F)cccc1Cl | . | . | . | . | . | . | /
Cc1ccc(NC(=S)NNC(=O)c2nn(C)cc2Cl)cc1 | . | . | . | . | . | . | /
CCCn1c(N)c(C(=O)CSc2ncc(C(F)(F)F)cc2Cl)c(=O)[nH]c1=O | . | . | . | . | . | . | /
COc1ccc(-c2ccc3c(c2)S(=O)(=O)c2cccc(C(=O)N4CCN(c5ccc(Cl)cn5)CC4)c2C3=O)cc1OC | . | . | . | . | . | . | /
COc1ccc(C(=O)Nc2nc3cc4c(cc3s2)OCO4)c(OC)c1 | . | . | . | . | . | . | .
O=C(NC1(C(F)(F)F)NC(=O)N(Cc2cccnc2)C1=O)c1ccccc1 (configuration not stated) | . | . | . | . | . | . | /
C(=N\Nc1ccccn1)/c1ccc2c(c1)OCCO2 | . | . | . | . | . | . | .
O=C(Cc1ccc(Cl)cc1)Nc1ccc(-c2cc3ccccc3oc2=O)c(Cl)c1 | . | 58.9 | . | . | . | . | .
O=C(Nc1ccc(C(F)(F)F)cc1)C1CCCCN1S(=O)(=O)c1ccccc1 (configuration not stated) | . | . | . | . | . | . | /
Cc1cc([N+](=O)[O-])cc([N+](=O)[O-])c1NCC(C)C | . | . | . | . | . | . | /
OC1CCN(Cc2ccc(OCc3ccccc3)cc2)CC1 | . | . | . | . | . | . | /
Cn1c(=O)c2[nH]c(C3CC3)nc2n(C)c1=O | . | / | / | . | . | . | /
O=C(Nc1ccc2c(c1)CCC2)c1ccc(F)cc1 | . | . | . | . | . | . | .
Cc1cc(NC(=O)CN2C(=O)NC3(CCCCC3)C2=O)no1 | . | . | . | . | . | . | /
O=C(Nc1nc2ccc(S(=O)(=O)N3CCCC3)cc2s1)C1CCCCC1 | . | 62 | . | . | . | . | 58
COc1cc(OC)c(NC(=O)Cc2ccc(OC)c(S(=O)(=O)N3CCOCC3)c2)cc1Cl | . | . | . | . | . | . | /
O=c1c(-c2ccc(O)cc2)coc2cc(O)cc(O)c12 | . | . | . | . | . | . | /
Fc1ccccc1/C=N/Nc1nc(-c2ccccn2)nc2ccccc12 | / | 61.0 | . | / | / | / | .
C=CCn1c(CCNC(=O)c2cccs2)nnc1SCC(=O)c1cccc([N+](=O)[O-])c1 | . | . | . | . | . | . | /
CC(=O)Nc1cccc(NC(=O)CSc2nccn2Cc2ccco2)c1 | . | . | . | . | . | . | /
CC(=O)N1N=C(c2ccc(C)c([N+](=O)[O-])c2)OC1(C)C | . | . | . | . | . | . | /
